Records with an inconclusive call do not appear. Calls of active or inactive are those of the source. Rule for the calls: active = hit-call score of the fitted dose curve at least 0.9, where 1 is the maximum; inconclusive = response in the unintended direction; inactive = score below 0.9.
target: Retinoic acid receptor RXR-alpha (Homo sapiens) (UniProt P19793); assay: OT_NURR1_NURR1RXRa_0480: Odyssey Thera (OT) 8-hour HEK293T Protein Complementation Assay for Nurr1/retinoid X receptor (RXR) (AID 2283385)
Sequence (P19793 whole entry, looked up, the tested form may be a part): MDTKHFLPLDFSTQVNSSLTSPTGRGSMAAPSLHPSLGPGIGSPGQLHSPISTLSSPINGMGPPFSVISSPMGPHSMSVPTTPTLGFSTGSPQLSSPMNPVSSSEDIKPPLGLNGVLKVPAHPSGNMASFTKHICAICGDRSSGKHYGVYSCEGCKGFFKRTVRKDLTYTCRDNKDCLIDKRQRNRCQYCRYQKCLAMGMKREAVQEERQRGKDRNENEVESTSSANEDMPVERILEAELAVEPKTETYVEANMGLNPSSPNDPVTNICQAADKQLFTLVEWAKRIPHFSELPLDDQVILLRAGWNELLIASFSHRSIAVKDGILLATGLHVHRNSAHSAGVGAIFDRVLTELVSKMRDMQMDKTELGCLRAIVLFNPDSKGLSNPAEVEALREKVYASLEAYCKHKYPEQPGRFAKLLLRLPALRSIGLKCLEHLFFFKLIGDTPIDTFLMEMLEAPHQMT
Experimental: OT_NURR1_NURR1RXRa_0480 is a cell-based assay that uses HEK293T, a human kidney cell line, with measurements taken at 8 hours after chemical dosing in a 384-well plate.OT_NURR1_NURR1RXRa_0480 is one of one assay component(s) measured or calculated from the OT_NURR1_NURR1RXRa_0480 assay. It is designed to make measurements of protein fragment complementation, a form of binding reporter, as detected with fluorescence intensity signals by Protein-fragment Complementation technology.Data from the assay component OT_NURR1_NURR1RXRa_0480 was analyzed into 1 assay endpoint. This assay endpoint, OT_NURR1_NURR1RXRa_0480, was analyzed in the positive analysis fitting direction relative to DMSO as the negative control and baseline of activity. Using a type of binding reporter, measures of receptor for gain-of-signal activity can be used to understand the binding at the pathway-level as they relate to the gene RXRA. Furthermore, this assay endpoint can be referred to as a primary readout, because the performed assay has only produced 1 assay endpoint. To generalize the intended target to other relatable targets, this assay endpoint is annotated to the nuclear receptor intended target family, where the subfamily is non-steroidal.
Protein-fragment complementation assay, or PCA, is a method for the identification and quantification of protein-protein interactions. In the PCA, the proteins of interest ("bait" and "prey") are each covalently linked to fragments of a third protein (e.g. DHFR, which acts as a "reporter"). Interaction between the bait and the prey proteins brings the fragments of the reporter protein in close proximity to allow them to form a functional reporter protein whose activity can be measured.

Structure (SMILES)	AC50	outcome
CCCCC/C=C\C/C=C\CCCCCCCC(=O)OC	12 µM (active)	
O=C(c1ccccc1)C1CCC1		inactive
CC(C)C1=CC2=CC[C@@H]3[C@](C)(CCC[C@@]3(C)C(=O)O)[C@H]2CC1		inactive
NC(=O)c1ccccc1O		inactive
CCOC(=O)Cc1cccc2ccccc12		inactive
CC(C)(C)c1ccc(N)cc1		inactive
CC/C=C\C/C=C\C/C=C\CCCCCCCC(=O)O		inactive
O=C(C(Cl)Cl)N1CCOC12CCCCC2		inactive
CC(CC=O)CCCC(C)(C)O (stereo not given)		inactive
CC(=O)OC(C)C		inactive
CCCCC(CC)CCC(CC(C)C)OS(=O)(=O)O (stereo not given)		inactive
CC(C)=CCC[C@H](C)CCO	75.8 µM (active)	
CCN(CCC#N)c1ccc(N=Nc2c(Cl)cc([N+](=O)[O-])cc2Cl)cc1	67.7 µM (active)	
NC(CO)(CO)CO		inactive
CC(C)(C)c1ccc(-c2ccc(C(C)(C)C)cc2)cc1	85.6 µM (active)	
CNC(=S)NN	50 µM (active)	
CCCCC/C=C\CCC=O		inactive
O=C(O)CCCC[C@@H]1SC[C@@H]2NC(=O)N[C@@H]21		inactive
CC(C)c1ccc2cc(C(C)C)ccc2c1		inactive
CN(C)c1ccc(C(=N)c2ccc(N(C)C)cc2)cc1	27.7 µM (active)	

Structure (SMILES)	AC50	outcome
CCCCCCCOC(=O)CCC		inactive
CCCCCCCC/C=C\CCCCCCCC(=O)OCCO	38.4 µM (active)	
C=C[Si](C)(C)O[Si](C)(C)C=C		inactive
Cc1ccc(C(C)(C)C)cc1		inactive
O=S(=O)(O)c1ccccc1C=Cc1ccc(-c2ccc(C=Cc3ccccc3S(=O)(=O)O)cc2)cc1		inactive
Cc1cc(C)c(C)cc1C		inactive
Cn1c([N+](=O)[O-])cnc1COC(N)=O		inactive
Oc1ccc(Cl)cc1Cc1cc(Cl)ccc1O	11.7 µM (active)	
O=c1cc(-c2ccccc2)oc2ccccc12		inactive
CC=C1CC2C=CC1C2 (stereo not given)		inactive
Cc1ccc(C(C)c2ccc(C)c(C)c2)cc1C	83.5 µM (active)	
CC(C)(C)c1ccc(OC(=O)c2ccccc2O)cc1	50 µM (active)	
CO[Si](OC)(OC)c1ccccc1		inactive
CC(C)c1ccc2c(C(C)C)cc(C(C)C)c(S(=O)(=O)O)c2c1		inactive
CCCCCCCCCCCCCOP(=O)(O)O		inactive
CCCCCc1ccc(Cl)cc1		inactive
O=C(C=Cc1ccccc1)OCc1ccccc1		inactive
CN(C)c1ccc(N=Nc2ccccc2C(=O)O)cc1		inactive
CCCCCCCCCCOS(=O)(=O)O		inactive
O=C(OCC1CCC2OC2C1)C1CCC2OC2C1 (stereo not given)		inactive
